Assay results reported in the supplement of paper PMC7411054.
Where a name gives a salt, the structure may show the parent alone.

Experiments:
Test in all cases: phenotypically active (imaging signature differs from DMSO and reproducible) at any of 0.3-9 uM (binary (1 = active, 0 = inactive)); higher = active
Settings in all cases: treatment time: 24 h
[1] = system: A549-ACTB-RAB5A
Outline: (§1)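 Fifteen gene-edited A549, HepG2 and WPMY1 reporter lines (BFP segmentation plus GFP and RFP/FusionRed markers) were treated at 0.3, 1, 3 or 9 µM for 24 h, four wells each, then imaged live. Live-cell features per well were normalised to DMSO control wells. Deviation required ≥3 of 4 wells beyond the 95th percentile of DMSO Euclidean distances, and reproducibility required median replicate Pearson correlation above the 95th percentile of non-replicates. Phenotypic activity needed both criteria.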

[2] = system: A549-CANX-COX4
Outline: as §1

[3] = system: A549-GM130-SQSTM1
Outline: as §1

[4] = system: A549-TP53BP1-CLTA
Outline: as §1

[5] = system: A549-TUBA1B-RELA
Outline: as §1

[6] = system: HepG2-ACTB-RAB5A
Outline: as §1

[7] = system: HepG2-CANX-COX4
Outline: as §1

[8] = system: HepG2-GM130-SQSTM1
Outline: as §1

[9] = system: HepG2-TP53BP1-CLTA
Outline: as §1

[10] = system: HepG2-TUBA1B-RELA
Outline: as §1

[11] = system: WPMY1-ACTB-RAB5A
Outline: as §1

[12] = system: WPMY1-CANX-COX4
Outline: as §1

[13] = system: WPMY1-GM130-SQSTM1
Outline: as §1

[14] = system: WPMY1-TP53BP1-CLTA
Outline: as §1

[15] = system: WPMY1-TUBA1B-RELA
Outline: as §1

Measured: phenotypically active

CC[N+](CC)(CCNC(=O)C(=O)NCC[N+](CC)(CC)Cc1ccccc1Cl)Cc1ccccc1Cl [ambenonium]
inactive: [1] 0 | [2] 0 | [3] 0 | [4] 0 | [5] 0 | [6] 0 | [7] 0 | [8] 0 | [9] 0 | [10] 0 | [11] 0 | [12] 0 | [13] 0 | [14] 0 | [15] 0

O=C(Nc1cc(C(F)(F)F)cc(C(F)(F)F)c1)c1cnc(Cl)nc1C(F)(F)F
inactive: [1] 0 | [2] 0 | [3] 0 | [4] 0 | [5] 0 | [6] 0 | [7] 0 | [8] 0 | [9] 0 | [10] 0 | [11] 0 | [12] 0 | [13] 0 | [14] 0 | [15] 0

COc1ccc(CCN(C)CCCN2CCc3cc(OC)c(OC)cc3CC2=O)cc1OC [zatebradine]
inactive: [1] 0 | [2] 0 | [3] 0 | [4] 0 | [5] 0 | [6] 0 | [7] 0 | [8] 0 | [9] 0 | [10] 0 | [11] 0 | [12] 0 | [13] 0 | [14] 0 | [15] 0

COP(=O)(OC)OC(c1ccc(Cl)cc1)P(=O)(OC)OC (stereo not given)
inactive: [1] 0 | [2] 0 | [3] 0 | [4] 0 | [5] 0 | [6] 0 | [7] 0 | [8] 0 | [9] 0 | [10] 0 | [11] 0 | [12] 0 | [13] 0 | [14] 0 | [15] 0

O=C(O)[C@]1(O)C[C@H](O)[C@@H](O)[C@@H](O)C1 [Quinic acid]
inactive: [1] 0 | [2] 0 | [3] 0 | [4] 0 | [5] 0 | [6] 0 | [7] 0 | [8] 0 | [9] 0 | [10] 0 | [11] 0 | [12] 0 | [13] 0 | [14] 0 | [15] 0

CC1=Nc2ccc(Cl)cc2S(=O)(=O)N1 [diazoxide]
inactive: [1] 0 | [2] 0 | [3] 0 | [4] 0 | [5] 0 | [6] 0 | [7] 0 | [8] 0 | [9] 0 | [10] 0 | [11] 0 | [12] 0 | [13] 0 | [14] 0 | [15] 0

CN(N=O)C(=O)N[C@@H](C=O)[C@@H](O)[C@H](O)[C@H](O)CO.CN(N=O)C(=O)N[C@H]1C(O)O[C@H](CO)[C@@H](O)[C@@H]1O [streptozotocin]
inactive: [1] 0 | [2] 0 | [3] 0 | [4] 0 | [5] 0 | [6] 0 | [7] 0 | [8] 0 | [9] 0 | [10] 0 | [11] 0 | [12] 0 | [13] 0 | [14] 0 | [15] 0

OC[C@H]1NC[C@@H](O)[C@@H](O)[C@@H]1O [1-Deoxymannojirimycin hydrochloride]
inactive: [1] 0 | [2] 0 | [3] 0 | [4] 0 | [5] 0 | [6] 0 | [7] 0 | [8] 0 | [9] 0 | [10] 0 | [11] 0 | [12] 0 | [13] 0 | [14] 0 | [15] 0

Cc1ccc(-c2csc3ncnc(SCCC(=O)O)c23)cc1
inactive: [1] 0 | [2] 0 | [3] 0 | [4] 0 | [5] 0 | [6] 0 | [7] 0 | [8] 0 | [9] 0 | [10] 0 | [11] 0 | [12] 0 | [13] 0 | [14] 0 | [15] 0

COc1cc(O)c2c(c1C1CCCN1)OC(c1ccc(O)cc1)CC2 (stereo not given) [Vochysine (4 dia/énantio)]
inactive: [1] 0 | [2] 0 | [3] 0 | [4] 0 | [5] 0 | [6] 0 | [7] 0 | [8] 0 | [9] 0 | [10] 0 | [11] 0 | [12] 0 | [13] 0 | [14] 0 | [15] 0

CCCCCCCCCCCCCCCC(=O)C(F)(F)F
inactive: [1] 0 | [2] 0 | [3] 0 | [4] 0 | [5] 0 | [6] 0 | [7] 0 | [8] 0 | [9] 0 | [10] 0 | [11] 0 | [12] 0 | [13] 0 | [14] 0 | [15] 0

C/C=C(/C(=C/C)c1ccc(O)cc1)c1ccc(O)cc1 [dienestrol]
inactive: [1] 0 | [2] 0 | [3] 0 | [4] 0 | [5] 0 | [6] 0 | [7] 0 | [8] 0 | [9] 0 | [10] 0 | [11] 0 | [12] 0 | [13] 0 | [14] 0 | [15] 0

CCN(Cc1ccncc1)C(=O)C(CO)c1ccccc1 (stereo not given) [tropicamide]
inactive: [1] 0 | [2] 0 | [3] 0 | [4] 0 | [5] 0 | [6] 0 | [7] 0 | [8] 0 | [9] 0 | [10] 0 | [11] 0 | [12] 0 | [13] 0 | [14] 0 | [15] 0

O=c1[nH]cnc2c1ncn2[C@H]1CC[C@@H](CO)O1 [Didanosine]
inactive: [1] 0 | [2] 0 | [3] 0 | [4] 0 | [5] 0 | [6] 0 | [7] 0 | [8] 0 | [9] 0 | [10] 0 | [11] 0 | [12] 0 | [13] 0 | [14] 0 | [15] 0

NS(=O)(=O)c1cc(C2(O)NC(=O)c3ccccc32)ccc1Cl (stereo not given) [chlorthalidone]
inactive: [1] 0 | [2] 0 | [3] 0 | [4] 0 | [5] 0 | [6] 0 | [7] 0 | [8] 0 | [9] 0 | [10] 0 | [11] 0 | [12] 0 | [13] 0 | [14] 0 | [15] 0

Clc1cccc(Nc2nnc(-c3ccccc3)c3ccccc23)c1
inactive: [1] 0 | [2] 0 | [3] 0 | [4] 0 | [5] 0 | [6] 0 | [7] 0 | [8] 0 | [9] 0 | [10] 0 | [11] 0 | [12] 0 | [13] 0 | [14] 0 | [15] 0

Cc1cccc(Nc2cc(Cl)nc(SCC(=O)O)n2)c1C
inactive: [1] 0 | [2] 0 | [3] 0 | [4] 0 | [5] 0 | [6] 0 | [7] 0 | [8] 0 | [9] 0 | [10] 0 | [11] 0 | [12] 0 | [13] 0 | [14] 0 | [15] 0

CN(C)c1nc(N(C)C)nc(N(C)C)n1 [altretamine]
inactive: [1] 0 | [2] 0 | [3] 0 | [4] 0 | [5] 0 | [6] 0 | [7] 0 | [8] 0 | [9] 0 | [10] 0 | [11] 0 | [12] 0 | [13] 0 | [14] 0 | [15] 0

O=C(O)CCCc1ccccc1 [Sodium 4-Phenylbutyrate]
inactive: [1] 0 | [2] 0 | [3] 0 | [4] 0 | [5] 0 | [6] 0 | [7] 0 | [8] 0 | [9] 0 | [10] 0 | [11] 0 | [12] 0 | [13] 0 | [14] 0 | [15] 0

Cc1ncc([N+](=O)[O-])n1CCOC(=O)NC(Nc1ncccn1)C(Cl)(Cl)Cl (stereo not given) [Apcin]
inactive: [1] 0 | [2] 0 | [3] 0 | [4] 0 | [5] 0 | [6] 0 | [7] 0 | [8] 0 | [9] 0 | [10] 0 | [11] 0 | [12] 0 | [13] 0 | [14] 0 | [15] 0

CC(c1cc2ccccc2s1)N(O)C(N)=O (stereo not given) [zileuton]
inactive: [1] 0 | [2] 0 | [3] 0 | [4] 0 | [5] 0 | [6] 0 | [7] 0 | [8] 0 | [9] 0 | [10] 0 | [11] 0 | [12] 0 | [13] 0 | [14] 0 | [15] 0

COc1ccc([C@@H]2Sc3ccccc3N(CCN(C)C)C(=O)[C@@H]2OC(C)=O)cc1 [diltiazem]
inactive: [1] 0 | [2] 0 | [3] 0 | [4] 0 | [5] 0 | [6] 0 | [7] 0 | [8] 0 | [9] 0 | [10] 0 | [11] 0 | [12] 0 | [13] 0 | [14] 0 | [15] 0

CCc1c(C)[nH]c2c1C(=O)C(CN1CCOCC1)CC2 (stereo not given) [molindone]
inactive: [1] 0 | [2] 0 | [3] 0 | [4] 0 | [5] 0 | [6] 0 | [7] 0 | [8] 0 | [9] 0 | [10] 0 | [11] 0 | [12] 0 | [13] 0 | [14] 0 | [15] 0

COc1cc(C=O)c([N+](=O)[O-])cc1OC
inactive: [1] 0 | [2] 0 | [3] 0 | [4] 0 | [5] 0 | [6] 0 | [7] 0 | [8] 0 | [9] 0 | [10] 0 | [11] 0 | [12] 0 | [13] 0 | [14] 0 | [15] 0
